Experimental data as given in PubChem BioAssay (Tox21).
Results filed as inconclusive are left out. Activity calls are given as the source filed them. Unless noted, calls follow the shape of the dose curve; as a rule, active = well fitted curve in the direction sought with a large enough effect in the repeat runs; inconclusive = weak or mixed curves; inactive = no such curve, though single readings can be large; an effect the other way counts as inactive or inconclusive.

Columns and labels:
[1] = target: Luciferin 4-monooxygenase (Photinus pyralis) (UniProt P08659); test: qHTS assay to identify small molecule inhibitors of firefly luciferase (AID 1224835); also: nearly all actives have a fitted effect of over 25% in size; also: potency is read from the fitted curve at half-maximal effect
Procedure, shortened: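 Biochemical qHTS: compounds run as interplate titrations against purified firefly enzyme, with D-luciferin and ATP each at its KM concentration. Light output recorded by CCD imaging.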

[2] = qHTS assay to identify small molecule agonists of the constitutive androstane receptor (CAR) signaling pathway - cell viability counter screen (AID 1224836); also: series mostly up to about 92 µM; nearly all actives have a fitted effect of over 45% in size
Procedure, shortened: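 Double-stable HepG2 hepatoma cells (hCAR plus CYP2B6-2.2kb) are treated for 23 h at 37 C with test compounds in 15-point concentration series. PK11195 at 0.75 uM final is co-added. Cell viability is quantified by CellTiter-Fluor.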

[3] = qHTS assay to identify small molecule antagonists of the constitutive androstane receptor (CAR) signaling pathway - cell viability counter screen (AID 1224837); also: series mostly up to about 92 µM; nearly all actives have a fitted effect of over 45% in size
Procedure, shortened: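 Cytotoxicity counter-screen: CellTiter-Fluor fluorescence after 23 h compound exposure (15-point qHTS) in double-stable HepG2-CYP2B6-hCAR cells, with 50 nM CITCO added.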

[4] = target: Nuclear receptor subfamily 1 group I member 3 (Homo sapiens) (UniProt Q14994); test: qHTS assay to identify small molecule antagonists of the constitutive androstane receptor (CAR) signaling pathway (AID 1224838);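 also: HepG2 cells stably expressing hCAR with CYP2B6 luciferase reporter stimulated by CITCO; nearly all actives have a fitted effect of over 40% in size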; also: potency is read from the fitted curve at half-maximal effect
Procedure, shortened: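 Antagonism measured as luciferase signal (ONE-Glo, 30 min, room temperature) in CAR-stimulated cells: HepG2-CYP2B6-hCAR double-stable line exposed 24 hr at 37 C to compound in a 15-point series plus 50 nM CITCO.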

[5] = target: Nuclear receptor subfamily 1 group I member 3 (Homo sapiens) (UniProt Q14994); test: qHTS assay to identify small molecule agonists of the constitutive androstane receptor (CAR) signaling pathway (AID 1224839); also: nearly all actives have a fitted effect of over 15% in size; also: potency is read from the fitted curve at half-maximal effect;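 as to activation: HepG2 cells stably carrying human CAR and a CYP2B6 luciferase reporter; series mostly up to about 92 µM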
Procedure, shortened: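 Readout: firefly luciferase luminescence via ONE-Glo. System: HepG2 double-stable for hCAR and CYP2B6-2.2kb. Conditions: 15-point compound titration, PK11195 at 0.75 uM final, 24 h incubation.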

[6] = qHTS assay to identify small molecule antagonists of the estrogen related receptor signaling pathway with the pleiotropic PPARgamma coactivator (PGC) from Tox21 10K library - cell viability counter screen (AID 1224840; active = well fitted cell-killing curve with a large enough effect in the repeat runs, not every such curve was filed as active; also: nearly all actives have a fitted effect of over 40% in size)
Procedure, shortened: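 Counter-screen for cytotoxicity: after 17.5 h compound exposure at 37 C, CellTiter-Fluor reagent added to PGC/ERR cells for 30 min and fluorescence read. Cells were seeded at 2,000 per well 6 h before dosing.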

[7] = target: Thyrotropin receptor (Homo sapiens) (UniProt P16473); test: qHTS assay to identify small molecule agonists of the thyroid stimulating hormone receptor (TSHR) signaling pathway (AID 1224843; calls by dose curve; also: nearly all actives have a fitted effect of over 45% in size)
Procedure, shortened: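 Agonist-mode screen: TSHR HEK293 cells received test chemicals for half an hour at room temperature, then HTRF cAMP detection reagents for one hour prior to fluorescence measurement. Each chemical ran as a 15-concentration series, triplicated.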

[8] = qHTS assay to identify small molecule agonists of H2AX (AID 1224845; active = well fitted activation curve with a large enough effect in the signal ratio in the repeat runs, not every such curve was filed as active; the % refers to the signal ratio)
Procedure, shortened: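 Wild-type CHO-K1 cells, plated overnight, exposed 3hr at 37C to 15 concentrations (0.76% DMSO final). Lysed, then HTRF anti-pH2AX (S139) cryptate and anti-H2AX-d2 antibodies, 24 hr room temperature; 665/620 nm emission read.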

[9] = qHTS assay to identify small molecule agonists of the hypoxia (HIF-1) signaling pathway (AID 1224846; active = well fitted activation curve with a large enough effect in the signal ratio in the repeat runs, not every such curve was filed as active; the % refers to the signal ratio)
Procedure, shortened: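 Compounds added to ME-180 cells carrying hypoxia-response-element beta-lactamase reporter (0.5% dialyzed FBS, 5 h preplating), 17 h at 37C; agonist activity detected by CCF4-AM B/G FRET read-out.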

[10] = qHTS assay to identify small molecule agonists of H2AX - cell viability counter screen (AID 1224847; calls by dose curve; also: top concentration of the series differs between compounds; nearly all actives have a fitted effect of over 30% in size)
Procedure, shortened: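 For this counter screen, overnight-attached CHO-K1 cells received test compounds (15 concentrations, 0.76% DMSO final); 3 hr later at 37C, CellTiter-Glo reagent was added and luminescence recorded after 30 min at room temperature.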

[11] = qHTS RealTime-Glo MT Cell Viability Assay in HepG2 cells - 24 hour (AID 1224867); also: nearly all actives have a fitted effect of over 50% in size
Procedure, shortened: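 HepG2 cells were seeded at 600 cells/well together with NanoLuc luciferase and a cell-permeant prosubstrate, preincubated 5 h at 37 C/5% CO2, then pin-dosed with compounds in DMSO. Nonlytic luminescence from viable cells was read at each time point.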

[12] = qHTS RealTime-Glo MT Cell Viability Assay in HEK293 cells - 32 hour (AID 1224868); also: top concentration of the series differs between compounds; nearly all actives have a fitted effect of over 50% in size
Procedure, shortened: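 HEK293 cells were seeded at 600 cells/well together with NanoLuc luciferase and cell-permeant prosubstrate, preincubated 5 h at 37 C/5% CO2, then given compound in DMSO by pintool. Luminescence from viable-cell prosubstrate reduction was read repeatedly over 40 h.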

[13] = A CellTox Green Cytotoxicity Assay to monitor cytotoxicity in HEK293 cells - 0 hour (AID 1224869); also: nearly all actives have a fitted effect of over 50% in size
Procedure, shortened: (§1)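 Fluorescence from a DNA-binding dye excluded by viable cells was measured repeatedly in the same HEK293 wells (600 cells/well) during continuous compound exposure at 37 C. Each assay gives one read point: 0, 8, 16, 24, 32 or 40 h.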

[14] = A CellTox Green Cytotoxicity Assay to monitor cytotoxicity in HEK293 cells - 40 hour (AID 1224871); also: nearly all actives have a fitted effect of over 45% in size
Procedure, shortened: as §1

[15] = qHTS assay to identify small molecule agonists of the hypoxia (HIF-1) signaling pathway - cell viability counter screen (AID 1224844; calls by dose curve; also: nearly all actives have a fitted effect of over 50% in size)
Procedure, shortened: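 Cytotoxicity measured by CellTiter-Glo ATP luminescence in the wells also read for beta-lactamase signal. Cells were HRE-bla ME-180 (2,000/well, 0.5% dialyzed FBS), exposed to compounds for 17 h at 37C.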

[16] = qHTS RealTime-Glo MT Cell Viability Assay in HepG2 cells - 40 hour (AID 1224870); also: nearly all actives have a fitted effect of over 50% in size
Procedure, shortened: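 HepG2 cells (600/well) mixed with RealTime-Glo MT reagent, settled 5 h at 37 C/5% CO2 before compound addition. Nonlytic NanoLuc luminescence from viable-cell prosubstrate reduction read repeatedly during 40 h treatment at 37 C.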

Measured: Potency

Chain of Luciferin 4-monooxygenase (Photinus pyralis) (P08659 whole entry, looked up): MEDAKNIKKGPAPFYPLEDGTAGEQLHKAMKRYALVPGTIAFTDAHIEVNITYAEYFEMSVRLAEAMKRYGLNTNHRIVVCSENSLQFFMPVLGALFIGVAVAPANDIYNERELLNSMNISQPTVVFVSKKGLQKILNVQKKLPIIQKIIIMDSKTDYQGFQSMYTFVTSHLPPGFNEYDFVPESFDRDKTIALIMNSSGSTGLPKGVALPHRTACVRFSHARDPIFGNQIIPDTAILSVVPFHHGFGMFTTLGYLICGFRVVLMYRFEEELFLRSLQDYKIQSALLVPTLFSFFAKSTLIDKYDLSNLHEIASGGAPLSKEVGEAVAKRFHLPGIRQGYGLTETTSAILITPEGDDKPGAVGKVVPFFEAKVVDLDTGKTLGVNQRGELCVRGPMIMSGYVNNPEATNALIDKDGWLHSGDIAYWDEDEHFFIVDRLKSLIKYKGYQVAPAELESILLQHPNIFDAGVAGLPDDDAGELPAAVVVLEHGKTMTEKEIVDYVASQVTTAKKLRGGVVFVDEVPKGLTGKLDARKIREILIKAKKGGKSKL
Chain of Nuclear receptor subfamily 1 group I member 3 (Homo sapiens) (Q14994 whole entry, looked up): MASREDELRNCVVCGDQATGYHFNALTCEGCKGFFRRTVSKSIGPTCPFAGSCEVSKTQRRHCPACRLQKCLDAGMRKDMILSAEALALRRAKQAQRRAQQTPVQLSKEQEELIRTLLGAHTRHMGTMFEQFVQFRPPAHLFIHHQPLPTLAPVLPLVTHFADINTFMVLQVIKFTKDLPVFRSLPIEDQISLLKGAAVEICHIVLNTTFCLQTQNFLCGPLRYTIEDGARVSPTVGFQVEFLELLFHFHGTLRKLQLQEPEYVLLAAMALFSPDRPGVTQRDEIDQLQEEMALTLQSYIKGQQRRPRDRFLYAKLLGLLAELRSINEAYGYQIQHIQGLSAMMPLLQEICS
Chain of Thyrotropin receptor (Homo sapiens) (P16473 whole entry, looked up): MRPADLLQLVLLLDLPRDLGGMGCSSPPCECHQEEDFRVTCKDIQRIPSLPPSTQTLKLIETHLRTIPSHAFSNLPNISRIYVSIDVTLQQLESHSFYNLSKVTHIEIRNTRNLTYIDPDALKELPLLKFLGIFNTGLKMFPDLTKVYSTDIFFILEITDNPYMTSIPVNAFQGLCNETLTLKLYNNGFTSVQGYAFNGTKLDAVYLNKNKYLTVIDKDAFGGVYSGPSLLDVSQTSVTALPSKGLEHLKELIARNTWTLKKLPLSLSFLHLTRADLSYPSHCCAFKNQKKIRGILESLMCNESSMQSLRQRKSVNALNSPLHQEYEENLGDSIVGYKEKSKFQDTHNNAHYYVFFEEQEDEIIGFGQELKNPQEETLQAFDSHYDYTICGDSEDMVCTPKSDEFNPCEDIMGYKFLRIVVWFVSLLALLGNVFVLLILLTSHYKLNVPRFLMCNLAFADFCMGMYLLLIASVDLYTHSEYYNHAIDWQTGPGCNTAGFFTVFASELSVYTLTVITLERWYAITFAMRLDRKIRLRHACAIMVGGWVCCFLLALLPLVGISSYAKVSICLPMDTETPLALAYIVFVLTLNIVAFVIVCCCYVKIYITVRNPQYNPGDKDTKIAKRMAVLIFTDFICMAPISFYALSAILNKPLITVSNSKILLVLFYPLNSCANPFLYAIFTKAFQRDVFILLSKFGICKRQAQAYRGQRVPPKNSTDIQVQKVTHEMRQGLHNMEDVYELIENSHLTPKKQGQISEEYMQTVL

FC1(F)C(F)(F)C(F)(F)C2(F)C(F)(C1(F)F)C(F)(F)C(F)(F)C1(F)C(F)(F)C(F)(F)C(F)(F)C(F)(F)C12F (stereo not drawn)
not listed: [15] | [16]
inactive: all other assays above

O=c1c2ccccc2oc2ccccc12
active: [1] 20 µM | [5] 24.3 µM
not listed: [6] | [7] | [9] | [14]
inactive: all other assays above

CCCCCCCCOCCCN
not listed: [6] | [7]
inactive: all other assays above

Cc1c(Cl)cccc1Nc1ccccc1C(=O)O
not listed: [8] | [9] | [10]
inactive: all other assays above

O=c1[nH][nH]c2ccccc12
active: [4] 55.5 µM
not listed: [8] | [9] | [12]
inactive: all other assays above

CCCc1nc(C)c2c(=O)[nH]c(-c3cc(S(=O)(=O)N4CCN(CC)CC4)ccc3OCC)nn12
not listed: [7] | [15]
inactive: all other assays above

O=[N+]([O-])c1ccc(Cl)cc1Cl
not listed: [6] | [10] | [11]
inactive: all other assays above

C[C@@H](O)[C@H]1C(=O)N2C(C(=O)O)=C(S[C@@H]3CN[C@H](CNS(N)(=O)=O)C3)[C@H](C)[C@H]12
not listed: [6] | [7] | [8] | [10] | [11]
inactive: all other assays above

CCC(CC)C(=O)O
not listed: [7] | [14]
inactive: all other assays above
